PubChem BioAssay AID602332 (National Center for Advancing Translational Sciences (NCATS), 2012)
Where “and” joins values, the source holds several entries; their conditions need not be identical. Identical values can stand only once. Out of some 420,000 compounds screened, about 75 (0.02%) were called active. Shown is part of a subset that was picked to be rich in actives. Unmarked numbers belong to inactive results. Calls come from the whole dose curve; as a rule, active = well fitted activation curve with a large enough effect; inconclusive = small, poorly fitted or top-dose-only effect; inactive = no such curve, though single readings can be large or run the other way.

experiment: qHTS for Inducers of the Endoplasmic Reticulum Stress Response (ERSR) in Human Glioma: qHTS; conditions: U87-MG GRP78 promoter luciferase reporter, 16 h; activation: active compounds read high; note: nearly all actives have a fitted effect of over 35% in size; for activation: % of control where 0% means no effect
Description: Primary protein unfolding takes place for many diseases, including diabetes and hypoxia, , and triggers a reaction in the cells called ER stress response (ERSR). ). ERSR is designed as a repair mechanism, but ultimately leads to cell death via apoptosis if conditions triggering protein unfolding persist (1). The molecular clue to ERSR activation is the enhancement of the expression of key molecular chaperones, including the glucose regulated protein (GRP) 78. GRP78 is the main sensor for protein folding and the main actuator of the ERSR.
In a collaboration between the Southern Research Institute and the NIH Chemical Genomics Center, a cell based screen was developed that reliably uses GRP78 as a sensor to identify small molecules as inducers of ERSR. In resting conditions, GRP78 binds proteins and acts as a natural repressor. Once unfolded proteins are present in the ER, GRP78 releases some of the repressors and binds to the unfolded proteins. The release of the repressors executes the ERSR program. Using a human glioma cell line in a miniaturized, luminescent format, a high-throughput screen was developed to identify actuators of the ERSR.
(1) Soboloff, J. and S. A. Berger (2002). "Sustained ER Ca2+ depletion suppresses protein synthesis and induces activation-enhanced cell death in mast cells." J Biol Chem 277(16): 13812-20.
NIH Chemical Genomics Center [NCGC]
NIH Molecular Libraries Probe Centers Network [MLPCN]
Assay Submitter (PI): Maurizio Grimaldi, Southern Research Institute
Stable transfected human glioma cell line, U87-MG, are dispensed at density 1000 cells/well into Greiner white solid bottom 1536-well assay plates. Compounds are transferred via Kalypsys pin tool equipped with 1536-pin array (10nl slotted pins, V&P Scientific, San Diego, CA). The assay plates will be incubated for 16 hours and developed by adding appropriate quantities of the Promega Bright Glo reagent. The plates will be incubated at room temperature for 10 minutes prior to being transferred into a ViewLux high-throughput CCD imager (PerkinElmer), wherein end-point measurements of luminescence are acquired.
Potency is the fitted concentration of half-maximal effect.

| Compound | Potency | activation |
| --- | --- | --- |
| O=C1c2c(O)cccc2[C@@H]([C@@H]2O[C@H](CO)[C@@H](O)[C@H](O)[C@H]2O)c2cc(CO)cc(O)c21 |  | -3.93% |
| O=C1CCN(Cc2ccc(-c3ccccc3)cc2)CCN1Cc1ccccn1 |  | 2.1% |
| O=c1cc(-c2ccc(O)cc2)oc2c(-c3cc(-c4cc(=O)c5c(O)cc(O)cc5o4)ccc3O)c(O)ccc12 |  | -1.39% |
| CCC1CN(CCNC(=O)c2cccc(C)n2)Cc2cc(OC)ccc2O1 (stereo not given) |  | -0.701% |
| CO[C@@H]1COC(=O)[C@H](Cc2ccccc2)NC(=O)C/C=C\[C@@H](C)[C@H](OC)COC(=O)[C@@H](C)NC(=O)C/C=C\[C@H]1C |  | -5.06% and -3.17% |
| CC(C)N1C[C@@H](NCc2ccccc2O)C[C@H]1C(=O)N1CCN(c2cccc(C(F)(F)F)c2)CC1 |  | -4.06% |
| CCOC(=O)N1CCN(Cc2ccc3c(c2)CN(C(=O)c2cccc(-n4cccn4)c2)CCO3)CC1 |  | -2.17% |
| CC(=O)OCC1OC(C#CCCCc2ccccc2)C=CC1OC(C)=O (stereo not given) |  | -2.84% and 1.87% |
| C[C@@H]1O[C@@H](OC[C@H]2O[C@@H](Oc3cc(O)c4c(c3)O[C@H](c3ccc(O)c(O)c3)CC4=O)[C@H](O)[C@@H](O)[C@@H]2O)[C@H](O)[C@H](O)[C@H]1O |  | -3.44% |
| CCOC(=O)N1CCC(N2CCOc3ccc(CN4CCC(O)(c5cccnc5)CC4)cc3C2)CC1 |  | -2.68% |
| CCCS(=O)(=O)NCc1c(C)ncc2c1CCN(C(=O)c1ccc(F)c(F)c1)C2 |  | -4.76% |
| COc1ccc(CN2CCOc3c(cc(-c4ncc(C(F)(F)F)cc4Cl)cc3OCC3CCCO3)C2)c(O)c1 (stereo not given) |  | -0.626% |
| O=C(NCC1Cc2cc(F)cc(-c3cnccn3)c2O1)C1COc2ccccc2O1 (stereo not given) |  | -2.7% |
| COc1ccccc1C(=O)N[C@@H]1c2ccccc2C2(CCN(Cc3nc(C(C)C)cs3)CC2)[C@H]1O |  | -7.22% |
| CCC1(C2CCN(Cc3cccnc3)CC2)NC(=O)N(CC2COc3ccccc3O2)C1=O (stereo not given) |  | -3.69% |
| COC(=O)C(C(=O)OC)[C@@H]1CCCC(=O)C1 |  | -5.46% |
| CN1CC(O)c2cc(N=NC(N)=O)c(O)cc21 (stereo not given) |  | 4.72% |
| Cc1ccc(Cn2cnc3c(cnn3C(C)(C)C)c2=O)c(F)c1 |  | -6.82% |
| O=C(NCCN1CCOCC1)c1cnn(-c2nccc(-c3cccs3)n2)c1C1CC1 |  | -4.37% |
| CC1(C)[C@H](O[C@H]2O[C@H](C(=O)O)[C@@H](O)[C@H](O)[C@H]2O[C@@H]2O[C@H](C(=O)O)[C@@H](O)[C@H](O)[C@H]2O)CC[C@@]2(C)[C@H]1CC[C@]1(C)[C@H]2C(=O)C=C2[C@H]3C[C@@](C)(C(=O)O)CC[C@]3(C)CC[C@]21C |  | -2.51% |
| Cc1cc(-c2ccnc(-n3ncc(C(=O)NCCc4ccncc4)c3C)n2)c(C)s1 |  | -1.46% |
| COC(=O)NC(c1ccccc1)[C@]1(C(C)=O)CCCC1=O (stereo not given in full) |  | -3.63% |
| CCC1CN(CCNC(=O)c2ccsc2)Cc2cc(OC)ccc2O1 (stereo not given) |  | -2.11% |

| Compound | Potency | activation |
| --- | --- | --- |
| COC(=O)c1ccccc1C(=O)NCc1nc(N2CCCC2)c2cccc(C)c2n1 |  | -2.48% |
| Cc1ccc(C(=O)Nc2cccc(-c3nc(CNC(=O)c4ccccc4-n4cccn4)c(C)o3)c2)s1 |  | -4.42% |
| CCCCC(=O)OCC(=O)[C@H]1[C@H](C)C[C@@H]2[C@@H]3C[C@@H](F)C4=CC(=O)C=C[C@]4(C)[C@@]3(F)[C@@H](O)C[C@@]21C |  | -0.711% |
| COc1cc(=O)n2c(c1C(=O)N(C)Cc1nonc1C)CCN(C(=O)c1ccc(C)cc1C)CC2 |  | -4.93% |
| CC1O[C@@H](Oc2c(-c3ccc(O)c(O)c3)oc3cc(O)cc(O)c3c2=O)C(O)C(O)C1O (stereo not given in full) |  | -2.63% |
| O=C1[C@H]2[C@H]3[C@H](O)[C@H](O)C/C(=N/OCc4ccccc4)[C@H]3CC[C@@H]2C(=O)N1Cc1ccccc1 |  | -3.44% |
| OCC1CCCN(c2nc3cc4c(cc3cc2CNCc2cccs2)OCO4)C1 (stereo not given) |  | -3.02% |
| CC(C)c1cc(C(=O)N2CCOc3ccc(CN4CCC(Oc5cccnc5)CC4)cc3C2)n[nH]1 |  | -4.01% |
| Cc1c(S(=O)(=O)O)oc2c1C(=O)C(=O)c1c-2ccc2c1CCCC2(C)C |  | -3.94% |
| CCOc1ccc(S(=O)(=O)Nc2cccc(C(=O)NCC3(N4CCCCC4)CCCCC3)c2)cc1 | 15.8 µM (active) |  |
| O=C(O)c1ccc(/C=C2/SC(=S)N(c3cccc(C(F)(F)F)c3)C2=O)cc1 |  | 2.71% |
| O=C(c1ccncc1)N1CCC2(CCCN(C(c3ccccc3)c3ccccc3)C2)CC1 | 35.5 µM (active) |  |
| O=C(NCC1(N2CCCCC2)CCCCC1)c1ccc(NS(=O)(=O)c2ccc(F)cc2)cc1 |  | -3.09% |
| Cc1cc[n+](C2CCCCC2)cc1 |  | 0.895% |
| COc1c(O)cc2oc(-c3ccc(O)c(O)c3)cc(=O)c2c1O | 20 µM (active) |  |
| CCC1CN(CCNC(=O)c2cccnc2C)Cc2cc(OC)ccc2O1 (stereo not given) |  | -0.134% |
| C[N+](C)(CCOc1ccccc1)Cc1cccs1 (tested in a mixture with another compound) |  | -5.19% |
| COc1cccc(-c2cc(=O)c3cc(NC(=O)c4ccc(C)cc4)ccc3[nH]2)c1 |  | -1.6% |
| CCc1nc2cc(C(=O)NCC3CCS(=O)(=O)C3)cc(NC(=O)c3ccccc3OC)c2n1C (stereo not given) |  | -5.29% |
| CC(C)C(=O)NC(C)c1nnc2n1CCN(Cc1cccc3ncccc13)CC2 (stereo not given) |  | -2.92% |
| Cc1nc2cc(NC(=O)[C@@H]3C[C@@H](Sc4ccccn4)CN3Cc3ccccc3C)ccc2s1 |  | -3.4% |
| CC(C)(C)c1ccc(OC2C=CC(C#Cc3ccccc3)OC2CO)cc1 (stereo not given) |  | -2.6% |
